Results: the supplement of paper PMC3334620
The full ranking holds about 33,000 sequences; the median of “E-score (-0.5 to 0.5)” is about -0.017, and the highest 2% start at about 0.3. This excerpt belongs to a sample that is enriched for the highest values.

The sequences below were run against T1, Sut1 (UniProt P53032) (assay: PBM E-score (8-mer binding enrichment) (E-score (-0.5 to 0.5)); higher = stronger / more preferred TF binding). Details: protein concentration: 200 nM; construct: GST-full length.
T1 sequence: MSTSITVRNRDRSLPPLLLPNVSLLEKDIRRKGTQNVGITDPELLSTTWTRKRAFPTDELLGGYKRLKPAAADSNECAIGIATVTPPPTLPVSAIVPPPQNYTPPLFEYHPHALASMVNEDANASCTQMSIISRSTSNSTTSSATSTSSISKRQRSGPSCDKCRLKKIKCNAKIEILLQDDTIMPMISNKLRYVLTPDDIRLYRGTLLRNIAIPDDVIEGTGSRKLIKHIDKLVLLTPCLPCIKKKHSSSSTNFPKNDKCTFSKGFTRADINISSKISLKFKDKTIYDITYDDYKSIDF
Procedure: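 Universal 'all 10-mer' protein binding microarrays (Agilent AMADID 015681) probed with GST-tagged S. cerevisiae TFs (full-length or DBD) made by in vitro transcription/translation (PURExpress), about 100-200 nM. Bound TF was detected with fluorescent anti-GST. Each ungapped 8-mer (which stands for itself and its reverse complement) is scored by the PBM enrichment score (E-score), a modified Wilcoxon-Mann-Whitney statistic from -0.5 to +0.5, computed with the Universal PBM Analysis Suite. Scale: above 0.35 generally sequence-specific binding.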

Point of comparison: ATACGTTC, “PBM E-score” value -0.101. Against it:
- GACGCTAC — the same, -0.101
- AATAGCTG — higher, 0.0185
- CCGCACGC — lower, -0.237
- CTAACCTA — higher, 0.0178
- ATTCGGCG — higher, -0.0582
- ATTCGGGC — higher, -0.0696
- ATTCGGAA — higher, 0.262
- ATTCGGCC — higher, -0.0211
- ATTCGGAG — higher, 0.432
- ATTCGGAC — higher, 0.455
- GAATAGGC — higher, -0.0173
- AGCCTCAG — lower, -0.139
- ACGAGTGA — lower, -0.115
- GTCACCAA — higher, -0.0973
- ACCTCCGG — higher, 0.322
- CCCTCCGG — higher, 0.00905
- GGCTCCGA — higher, 0.338
- AGCTCCGG — higher, 0.466
- AGCTCCTG — lower, -0.238
- ACCTCCGT — higher, 0.165
- CGCTCCGC — higher, 0.0358
- GGCTCCAA — higher, 0.00981
- CGCTCCCA — higher, -0.0881
- CGCTCCGA — higher, 0.317
- GGCTCCCA — lower, -0.12
- AGCTCCCG — lower, -0.173
- CTAGCTAG — higher, 0.132
- CTCATCCA — lower, -0.124
- GTCCTACA — higher, -0.0165
- CTCTGGTC — higher, -0.00832
- GGGGGCAA — lower, -0.211
- ATTCAGGA — higher, 0.0993
- ACTGTGTA — higher, 0.0481
- ACGTAGGC — lower, -0.171
- AGCTCCGA — higher, 0.464
- AGCTCCTC — higher, -0.098
- AGCTCCAA — higher, 0.0776
- AGCTCCAC — higher, -0.0851
- AGCTCCGC — higher, 0.331
- AGCTCCTA — lower, -0.173
- CACCCACG — higher, -0.0788
- ATTCTCAG — higher, 0.00054
- ATTCCAAT — higher, 0.161
- ATGTGCGA — higher, -0.0365
- AACTAGCG — higher, -0.0241
- ACCTTCGG — higher, 0.147
- CATTTGCA — higher, 0.0495
- ATCCTCCA — higher, -0.0869
- TGCCTACA — lower, -0.15
- TGTCCGAA — higher, 0.428
- GGTCCAAA — lower, -0.168
- TGTCCTAA — higher, -0.0608
- TGTCCAAA — higher, 0.124
- CGTCCGAA — higher, 0.125
- GGTCCGAA — higher, 0.437
- GTACGTCA — higher, -0.0804
- ATACTGGA — higher, 0.122
- GACAACGA — higher, 0.104
- ACGTTTGA — higher, 0.132
- AGCTGGCA — lower, -0.241
- CGCGAACG — higher, -0.0292
- CAATCGGA — higher, 0.286
- TAATCGGA — higher, 0.308
- TAATCGAA — higher, 0.0525
- AAATCGGA — higher, 0.397
- GAATCGGA — higher, 0.376
- GAATCGGC — higher, 0.0753
- AAATCGGT — higher, 0.0195
- GAATCGCA — higher, -0.0351
- AAATCGGG — higher, 0.0832
- CAGGTGAC — lower, -0.157
- ACCACTCT — lower, -0.157
- ATTGCAAT — higher, 0.0774
- AAAATTTT — higher, 0.236
- AATTGTAC — higher, 0.146
- TATGAGGA — higher, -0.0297
- GGCGATGA — lower, -0.143
- CCCCGGCA — higher, 0.0139
- ATCCGGCC — higher, 0.135
- CTCCGGCA — higher, 0.423
- GGCCGGCA — higher, 0.00533
- ATCCGGCA — lower, -0.166
- GGCCGGCC — higher, -0.0421
- GTCCGGCA — higher, 0.317
- GACCGGCA — lower, -0.308
- CTCCGGCC — higher, 0.376
- GCACCTTA — higher, -0.00495
- GTTACACA — lower, -0.2
- GAAAGGGC — higher, 0.00203
- CACAGCAC — lower, -0.205
- GTTTCCGA — higher, 0.332
- CCTTCCGA — higher, 0.134
- GCTTCCGA — higher, 0.303
- GTTTCCAA — higher, 0.0451
- ACTTCCGA — higher, 0.245
- CTTTCCGA — higher, 0.226
- AGTGGATG — higher, -0.0759
- ATCCCTCC — lower, -0.194
- GAGTGAAC — lower, -0.111
- AAACTCCT — higher, 0.016
- AAACTCCA — higher, 0.297
- TAACTCCA — higher, 0.143
- ATCTTATC — higher, 0.154
- ACGAGGTG — lower, -0.21
- ATATAAGC — higher, 0.0532
- AACAAATT — higher, 0.306
- AACAAATG — higher, 0.159
- AAGAAAAA — higher, 0.319
- AACAAGTT — higher, 0.132
- AAGAAATG — higher, 0.144
- AAGAAAAT — higher, 0.257
- AAGAAATT — higher, 0.313
- AAGAAATA — higher, 0.177
- AAGAAAAG — higher, 0.116
- GACGCCGC — lower, -0.221
- ACAGTCTC — lower, -0.112
- CGACGGGC — lower, -0.197
- AACTAACA — higher, 0.0858
- AACTAACC — higher, 0.336
- CACTAATA — higher, 0.213
- TACTATAA — higher, 0.306
- AACTAAAA — higher, 0.31
- AACTAATA — higher, 0.324
- AACTAACT — higher, 0.175
- TACTAATA — higher, 0.181
- AACTAAAG — higher, 0.195
- CACTATAA — higher, -0.0412
- AACTATAA — higher, 0.204
- TACTAAAA — higher, 0.207
- AGGGGTGG — lower, -0.277
- AGCCGTGA — higher, -0.0248
- TGAATACA — higher, 0.241
- ATCTGGTG — higher, -0.015
- ATTAGATA — higher, 0.175
- ATTAGATC — higher, 0.0421
- ATTAGATG — higher, 0.303
- ATATTCAG — higher, 0.04
- ACTTCGGC — higher, 0.14
- CCTTCGGC — lower, -0.233
- GCTTCGCA — lower, -0.197
- CCTTCGCA — lower, -0.178
- GCTTCGGA — higher, 0.324
- GCTTCGTA — higher, 0.0454
- ACTTCGGA — higher, 0.397
- ACTTCGGG — higher, 0.0676
- CCTTCGGA — higher, 0.32
- AATCTGTC — higher, 0.133
- GGAAAGAC — higher, -0.0333
- CGGCGTAG — lower, -0.176
- AAAACTGG — higher, 0.149
- ATTGCTGA — higher, -0.0342
- CATGAGAA — higher, 0.0161
- GCCAAGCC — higher, -0.0191
- CGCGGAGA — higher, 0.387
- AGCGGAGG — lower, -0.201
- AGCGGAGC — higher, 0.137
- AGCGGAGA — higher, 0.325
- CGCGGAGC — higher, 0.26
- GGCGGAGA — higher, 0.23
- GACGGTCA — lower, -0.253
- CCAAGGGG — lower, -0.143
- ACCTTCGC — higher, -0.0159
- CTTAACAC — lower, -0.122
- ATTAACAA — higher, 0.199
- ATTAACAC — higher, 0.302
- AGCTATCA — higher, -0.0476
- ATGCCGGA — higher, 0.325
- ATGCCGGG — higher, -0.0609
- GAGCCGGA — higher, 0.254
- ATGCCGGC — higher, -0.0395
- TAGCCGGA — higher, 0.282
- AAGCCGGA — higher, 0.331
